Usually AC50 stands for the midpoint of the concentration-response curve, whichever way the signal moves.

Structures are written as SMILES. Calls of active or inactive are those of the source. How the source made its calls: active means hit-call score of the fitted dose curve at least 0.9, where 1 is the maximum; inactive means score below 0.9.

The nature of this assay: ATG_CMV_CIS: Attagene CIS-FACTORIAL HepG2 Assay for human CMV (Internal Marker) (AID 2282928).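 Further: endpoint acts as a background internal control marker rather than a target.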 The note with it: HepG2 CMV promoter reporter, transcription factor profiling; actives raise or lower the signal. The procedure:
ATG_CIS is a cell-based, multiplexed-readout assay that uses HepG2, a human liver cell line, with measurements taken at 24 hours after chemical dosing in a 24-well plate.ATG_CMV_CIS is one of 52 assay component(s) measured or calculated from the ATG_CIS assay. It is designed to make measurements of mRNA induction, a form of inducible reporter, as detected with fluorescence intensity signals by Reverse transcription polymerase chain reaction (RT-PCR) and Capillary electrophoresis technology.Data from the assay component ATG_CMV_CIS was analyzed into 1 assay endpoint. This assay endpoint, ATG_CMV_CIS, was analyzed with bidirectional fitting relative to DMSO as the negative control and baseline of activity. Using a type of inducible reporter, measures of mRNA for gain or loss-of-signal activity can be used to understand the background control at the transcription factor-level as they relate to the gene . Furthermore, this assay endpoint can be referred to as a secondary readout, because this assay has produced multiple assay endpoints where this one serves a background control function. To generalize the intended target to other relatable targets, this assay endpoint is annotated to the background measurement intended target family, where the subfamily is internal marker.
Human liver HepG2 cells are transiently transfected with multiple reporter transcription units (MRTUs) in 6-well plates using FuGene 6 reagent (Roche; 3 ml FuGene/1 mg DNA). The MRTU constructs are regulated by a cis-regulating element (promoter). […] A major difference between the CIS and TRANS system is that in CIS activities of endogenous TFs are measured, whereas the TRANS assay evaluates changes in activities of exogenous, chimeric NR-Gal4 proteins. […] At the end of 24 hour incubation, total RNA was isolated using TriZol reagent (Invitrogen). The isolated RNA is then reverse-transcribed using oligo(dT) primer and Mo-MLV reverse transcriptase (Invitrogen) with DNAse I (Ambion) treatment for 30 min. The one-tenth of the produced cDNA was amplified by PCR using Taq DNA polymerase (Invitrogen) and two reporter sequence-specific primers. The PCR products were fluorescently labeled by primer extension with 6-arboxyfluorescein (6-FAM) 5'-labeled reporter sequence-specific primer (2 min at 95 C, 20 s at 68 C and 10 min at 72 C) and these products were digested with 5U of HpaI (New England Biolabs) for 2h at 37 C. The fragments were purified using Qiaquick PCR columns (Qiagen), analyzed on an ABI 3130xL genetic analyzer (Applied Biosystems) with peak positions identified by using a set of X-rhodamine (ROX)-labeled MapMarker1000 molecular weight standards (BioVentures). The raw capillary electrophoresis data was processed using Attagraph software (Attagene).
Take `NC(=O)C(F)(F)C(F)(F)C(F)(F)C(F)(F)F`: the result was inactive. The same measure, in the same setting: as for `CC(C)=CCCC(C)CCOC(=O)C(C)C` (stereo not given), the entry is “inactive”; as for `O=C(CC(=O)C(F)(F)C(F)(F)F)C(F)(F)F`, “inactive”. For the compound `c1ccc(-c2ccccc2-c2ccccc2)cc1`, the AC50 is 29.8 µM (active).

For the compound `C=CC(=O)OCC(F)(F)C(F)(F)C(F)(F)C(F)(F)COC(=O)C=C`, the AC50 was 58.1 µM (active).

In the case of `C=CC(F)(F)C(F)(F)C(F)(F)C(F)(F)C(F)(F)C(F)(F)C(F)(F)C(F)(F)C=C`, the outcome was inactive. The same measure, in the same setting: the entry for `Nc1ccc([N+](=O)[O-])cc1O` is “inactive”. Turning to `Cc1cccc(N(C)C)c1`, the compound was classed as inactive.

As to `CCCCCC=O`, the result was inactive. Regarding `FC(F)(I)C(F)(F)C(F)(F)C(F)(F)I`, the compound was classed as inactive.

Regarding `CN(C)Cc1ccccc1O`, the call was inactive. For `C=CC/C=C/C/C=C/C/C=C/C`, the compound was classed as inactive. For the compound `O=C(O)C(F)(OC(F)(F)C(F)(OC(F)(F)C(F)(OC(F)(F)C(F)(F)C(F)(F)F)C(F)(F)F)C(F)(F)F)C(F)(F)F` (stereo not given), the result was inactive.

For the compound `FC(F)(F)C(F)(F)C(F)(F)C(F)(F)C(F)(F)C(F)(F)CCS`, the call was inactive. As for `CC(Cc1ccc(O)c(O)c1)C(C)Cc1ccc(O)c(O)c1` (stereo not given), the outcome was inactive.

With `FC(F)(F)C(F)(F)CNCC(F)(F)C(F)(F)F`, the call was inactive. On the same count and under the same terms, as for `CCc1c(Br)c(Br)c(Br)c(Br)c1Br`, the entry is “inactive”.

On to `Cc1ccc(S(=O)(=O)OCC(F)(F)C(F)(F)C(F)(F)C(F)(F)C(F)(F)C(F)F)cc1`, for which the result was inactive. In the case of `O=C(O)C(F)(F)C(F)(F)OC(F)(F)F`, the result was inactive. For the compound `CCC(=O)OCCc1ccccc1`, the compound was classed as inactive. Consider `C=CC(F)(F)C(F)(F)C(F)(F)C(F)(F)C(F)(F)C(F)(F)C(F)(F)C(F)(F)F`, for which the compound was called inactive.

Consider `COC(=O)C1CCC(C(=O)OC)CC1` (stereo not given), for which the compound was called inactive.

Consider `OCC(F)(F)C(F)(F)C(F)(F)F`, for which the compound was classed as inactive. With `OCC(F)(F)C(F)(F)C(F)(F)C(F)(F)C(F)(F)C(F)F`, the outcome was inactive. As to `O=C(O)C(F)(OC(F)(F)C(F)(OC(F)(F)C(F)(F)C(F)(F)F)C(F)(F)F)C(F)(F)F` (stereo not given), the result was inactive. Take `O=C(C=Cc1ccccc1)OCC=Cc1ccccc1`: the compound was called inactive. On to `CC/C=C\CCOC(=O)c1ccccc1`, for which the call was inactive. As to `FC(F)(F)C(F)(F)C(F)(F)C(F)(F)C(F)(F)CCI`, the AC50 is 97.7 µM (active). Turning to `O=C(OCCOCCOCCOC(=O)c1ccccc1)c1ccccc1`, the compound was called inactive. Turning to `FC(F)(F)C(F)(F)C(F)(F)C(F)(F)C(F)(F)C(F)(F)CC1CO1` (stereo not given), the call was inactive. In the case of `O=S(=O)(O)c1ccc2ccccc2c1`, the result was inactive. On to `Cc1cc(C)cc(O)c1`, for which the compound was called inactive. Still for that read-out and setting: the entry for `O=C(O)C(F)(F)C(F)(F)F` is “inactive”; for `O=S(=O)(OCC(F)F)C(F)(F)F` it is “inactive”. `FC(F)(F)C(F)(F)C(F)(F)CI`: the compound was called inactive. `CCCCOc1ccc(N)cc1`: the compound was called inactive.

On to `O=C(O)C(F)(F)C(F)(F)C(F)(F)C(F)(F)F`, for which the compound was called inactive. Take `FC1CC(F)(F)C(F)(F)C1(F)F` (stereo not given): the result was inactive.

For the compound `CCN(CC)c1ccc2c(C)cc(=O)oc2c1`, the concentration at half-maximal activity (AC50) is 26.5 µM (active). With `CCCCCCCOC(=O)c1ccccc1C(=O)OCCCCCCC`, the compound was called inactive.

The values are drawn from PubChem BioAssay (EPA / NIEHS).
